Among the test systems are NCI-H23 lung; NCI-H226 lung; NCI-H322M lung; HOP-62 NSCLC; NCI-H460 lung; HOP-92 NSCLC; NCI-H522 lung; 786-0 renal; COLO 205 colon; A549/ATCC NSCLC.
What all share (test): NCI-60 one-dose screen, 48 h (100 = growth as untreated, 0 = no growth, -100 = all killed)
Details in all cases: 10 µM

Compounds without any hit were thinned out: in the full panel of roughly 83,000, 20% have a hit.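 Treatment: one concentration, 48 hours, 96-well format. Scoring: percent growth, with anything below 10 considered active.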 Values without a mark were called inactive. Calls of active or inactive are those of the source.

The source of these data is PubChem BioAssay (NCI).

Consider `COC(=O)[C@]12CC[C@@H](C)[C@H](C)[C@@H]1C1=CC[C@@H]3[C@@]4(C)CC(=O)[C@H](O)[C@@]5(C)COC(=C45)C[C@@]3(C)[C@]1(C)CC2`, for which the growth in the assay on NCI-H23 lung is -66.5% (active); with NCI-H226 lung it was -74.7% (active); in the assay with NCI-H322M lung, -73.4% (active); with HOP-62 NSCLC, -74.7% (active); in the assay with NCI-H460 lung it was -51.8% (active); in the assay on HOP-92 NSCLC it was -83.2% (active). In addition, the growth with NCI-H522 lung was -76.3% (active); with 786-0 renal, -76.5% (active); in the assay on COLO 205 colon it was -80.6% (active).
Take `Cc1ccccc1C1=N[C@@H](Cc2ccccc2)C(=O)c2c(nc3ccccn23)N1`: the growth is 95.3% with NCI-H23 lung; 98.9% in the assay on NCI-H226 lung; 106% with NCI-H322M lung; 93.4% in the assay on HOP-62 NSCLC; 103% with NCI-H460 lung; 90.5% in the assay on HOP-92 NSCLC. Also, the growth was 121% with NCI-H522 lung, 91.7% in the assay with A549/ATCC NSCLC, 101% in the assay with 786-0 renal and 107% in the assay with COLO 205 colon.
Consider `COc1c(C)c(C)c(OC)c2c1[nH]c(=O)c1c3cccnc3cn21`, for which the growth in the assay with NCI-H23 lung was 103%; in the assay on NCI-H226 lung it was 99%; with NCI-H322M lung, 153%; with HOP-62 NSCLC, 92.6%; in the assay with NCI-H460 lung, 104%; with HOP-92 NSCLC, 102%. Also, the results for the growth in the assay on NCI-H522 lung, in the assay on 786-0 renal and with COLO 205 colon were 98.4%, 114% and 118%, respectively.
Turning to `COc1c(-c2c3sc(=O)[nH]c3nc3c2c(=O)[nH]n3C(C)C)cc2c(c1OC)OCO2`, the growth with NCI-H23 lung is 100%; in the assay with NCI-H226 lung, 85.8%; with NCI-H322M lung it was 92.2%; in the assay on HOP-62 NSCLC, 94.5%; in the assay on NCI-H460 lung it was 107%; with HOP-92 NSCLC it was 72.2%. Moreover, the growth in the assay with NCI-H522 lung is 86%; with 786-0 renal it was 86.5%; in the assay on COLO 205 colon it was 117%.
With `Cc1cc(Nc2cccc(F)c2)nc(NCc2ccccc2)n1`, the growth in the assay on NCI-H23 lung was -2.43% (active); in the assay with NCI-H226 lung it was 40.4%; in the assay with NCI-H322M lung, 63.2%; in the assay with HOP-62 NSCLC, 70.5%; in the assay with NCI-H460 lung, 6.63% (active); with HOP-92 NSCLC it was -2.56% (active). Further, the growth in the assay on NCI-H522 lung was 6.89% (active); in the assay with A549/ATCC NSCLC it was 16.2%; in the assay with 786-0 renal it was 45.7%; in the assay with COLO 205 colon, 8.24% (active).
As to `CCOC(=S)Sc1ccc([N+](=O)[O-])cc1[N+](=O)[O-]`, the growth in the assay with NCI-H23 lung is 97.3%; in the assay on NCI-H226 lung, 88.8%; in the assay on NCI-H322M lung it was 93.3%; with HOP-62 NSCLC it was 94%; with NCI-H460 lung, 106%; in the assay on HOP-92 NSCLC, 48.6%. Also, the figures for the growth with NCI-H522 lung, with 786-0 renal and with COLO 205 colon were -1.29% (active), 102% and -13.1% (active), respectively.
On to `COc1cc(-c2nc3ccccc3[nH]2)ccc1OCC(=O)N=Nc1c(O)[nH]c2ccccc12`, for which the growth with NCI-H23 lung was 90%; in the assay with NCI-H226 lung, 105%; with NCI-H322M lung, 96%; in the assay with HOP-62 NSCLC it was 99.6%; in the assay with NCI-H460 lung it was 109%; in the assay on HOP-92 NSCLC, 78.1%. Also, the values for the growth in the assay on NCI-H522 lung, with 786-0 renal and in the assay on COLO 205 colon were 80.1%, 97.8% and 74.6%, respectively.
With `CCCCC(=O)N(c1ccc(Nc2c3ccccc3nc3cc([N+](=O)[O-])ccc23)cc1)S(C)(=O)=O`, the growth in the assay with NCI-H23 lung was 81.8%; in the assay on NCI-H226 lung, 71.3%; with NCI-H322M lung it was 82.1%; in the assay with HOP-62 NSCLC, 56%; in the assay with NCI-H460 lung, 14%; in the assay with HOP-92 NSCLC it was 39.2%. For the same molecule, the results for the growth in the assay with NCI-H522 lung, in the assay on 786-0 renal and with COLO 205 colon were 50.7%, 74.3% and 88.1%, respectively.
As to `Cc1ccc(C)c(S(=O)(=O)NC2c3ccccc3Oc3ccccc32)c1`, the growth with NCI-H23 lung is 98%; in the assay with NCI-H226 lung it was 90.3%; with NCI-H322M lung it was 88.3%; in the assay with HOP-62 NSCLC it was 96.1%; in the assay with NCI-H460 lung, 105%; in the assay on HOP-92 NSCLC, 59.6%. Further, the growth was 31.6% in the assay with NCI-H522 lung, 88% with 786-0 renal and 99.2% in the assay on COLO 205 colon.
On to `COc1cc(/C=C/C(=O)c2cc(-c3ccccc3)ccc2O)cc(OC)c1OC`, for which the growth with NCI-H23 lung was 66.3%; with NCI-H226 lung, 93.4%; with NCI-H322M lung, 86.1%; with HOP-62 NSCLC, 83.8%; in the assay with NCI-H460 lung, 67.6%; in the assay on HOP-92 NSCLC it was 61.3%. The growth is 54.9% in the assay with NCI-H522 lung, 94% with 786-0 renal and 91.5% in the assay on COLO 205 colon.
With `CCCCOCCOCCOCc1cc2c(cc1Br)OCO2`, the growth in the assay on NCI-H23 lung is 99.3%; in the assay with NCI-H226 lung, 97.4%; in the assay on NCI-H322M lung it was 91.8%; in the assay on HOP-62 NSCLC, 92.7%; with NCI-H460 lung it was 111%; with HOP-92 NSCLC, 85%. The growth was 80.4% in the assay on NCI-H522 lung, 100% with 786-0 renal and 107% with COLO 205 colon.
Turning to `CCCCCCCCCCCCc1ccc(C(=O)/C=C/C(=O)O)cc1`, the growth with NCI-H23 lung was 78.6%; in the assay with NCI-H226 lung, 121%; in the assay with NCI-H322M lung it was 116%; with HOP-62 NSCLC, 93%; in the assay with NCI-H460 lung, 94.2%; in the assay with HOP-92 NSCLC, 46.4%. Further, the growth is -24.2% (active) with NCI-H522 lung, 78.4% in the assay on A549/ATCC NSCLC, -3.51% (active) with 786-0 renal and 21.6% in the assay with COLO 205 colon.
As to `Nc1cc(O)cc(O)c1`, the growth with NCI-H23 lung was 93.9%; in the assay on NCI-H226 lung, 107%; with NCI-H322M lung, 104%; with HOP-62 NSCLC it was 88.1%; with NCI-H460 lung, 106%; with HOP-92 NSCLC it was 93.4%. For the same molecule, the growth in the assay with NCI-H522 lung was 94%; with 786-0 renal, 93.9%; in the assay on COLO 205 colon it was 102%.
For the molecule `O=S(=O)(NC1c2ccccc2Oc2ccccc21)c1ccccc1`, the growth is 98% with NCI-H23 lung; 95.3% with NCI-H226 lung; 91.6% in the assay with NCI-H322M lung; 90.1% in the assay with HOP-62 NSCLC; 107% in the assay on NCI-H460 lung; 63.8% in the assay with HOP-92 NSCLC. Also, the growth in the assay with NCI-H522 lung was 31.3%; with 786-0 renal, 82.1%; in the assay with COLO 205 colon, 95.6%.
